PP1 inh = counter-screen for PP5 inhibitors: inhibitors of human PP1-alpha; P62136; purified PP1alpha, OMFP fluorescence; inhibition, % at 6.7 µM; 320,000 compounds, 0.9% hits; AID 2235;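 active = inhibition above the mean inhibition of all tested compounds plus 3 SD, computed separately for each screening campaign, cut at about 15% in these data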
GASC-1 inh = inhibitors of human GASC-1 (JMJD2C) demethylase. GST-JMJD2C(1-420) H3K9me3 demethylation, DELFIA europium. inhibition, % at 2.35 µM. 330,000 compounds, 0.069% hits;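 active = more than half of a compound's replicate wells show inhibition beyond 50%, single wells judged on their own value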;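 also: signal counts dimethyl H3K9 product captured on neutravidin plate; 0% = median of DMSO wells and 100% = 0.3 times that DMSO median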
PG9 binder = small molecules binding HIV-1 gp120 antibody PG9; inhibition, % at 6.7 µM; 360,000 compounds, 0.43% hits; TR-FRET gp120-PG9 antibody binding; AID 624416; in the data active = inhibition above about 8.5%
proKLK7 act = activates the human kallikrein-7 zymogen. P49862. purified proKLK7, EDANS-DABCYL substrate fluorescence; 100% is mature enzyme control, 0% vehicle. activation, % at 7 µM. 370,000 compounds, 0.9% hits;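 active = activation above the mean of all tested compounds plus 3 SD, computed per campaign excluding outliers beyond control limits, cut at about 13% in these data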
Target sequence (P49862 whole entry, looked up): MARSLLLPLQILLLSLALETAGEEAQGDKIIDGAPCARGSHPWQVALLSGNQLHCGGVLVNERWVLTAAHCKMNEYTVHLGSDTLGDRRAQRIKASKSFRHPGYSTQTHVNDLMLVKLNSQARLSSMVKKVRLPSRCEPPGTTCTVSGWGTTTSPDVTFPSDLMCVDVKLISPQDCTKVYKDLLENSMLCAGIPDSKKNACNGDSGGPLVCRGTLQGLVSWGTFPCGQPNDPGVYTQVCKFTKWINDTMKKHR
PP5 inh = inhibitors of human protein phosphatase 5 (PP5); purified PP5c, OMFP substrate fluorescence; inhibition, % at 6.7 µM; 320,000 compounds, 0.18% hits;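 active = inhibition above the campaign's mean inhibition across all tested compounds plus 3 SD, cut at about 9.5% in these data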;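 also: 0% = DMSO only and 100% = 100 µM cantharidin control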
Rev-erbA mod = modulators of human Rev-erb alpha DNA binding; P20393; activity, % at 10 µM; 370,000 compounds, 0.79% hits; Rev-erbα–FITC-DNA binding, fluorescence polarization, 90 min;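 active = activity above about 14%, limit read from the data; passing the limit was not always enough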;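 also: 0% = DMSO wells with 35 nM protein and 100% = DMSO wells with 750 nM protein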
Numbers without * were called inactive; x = not tested or not shown. Only some compounds are listed: those with a hit (about 2.8% of all), similar ones and a draw of the others.

SMILES	PP1 inh	GASC-1 inh	PG9 binder	proKLK7 act	PP5 inh	Rev-erbA mod
COC(=O)[C@]12C[C@H](CC(=O)NCC34CC5CC(CC(C5)C3)C4)C(=O)N(Cc3ccccc3)C1=C[C@H](C1CCCC1)O[C@@H]2C	x	x	0	0	x	-4
COc1ccc(S[C@]2(C(=O)N3CCN(C(C)=O)CC3)CC(=O)N[C@@H]2c2ccc(OC)cc2)cc1	x	x	x	0	x	-2
c1cncc(N=c2scc(-c3cccc4ccccc34)n2CCCn2ccnc2)c1	16*	-4	1	1	2	3
Cc1cc(-c2csc(N)n2)c(C)n1-c1ccc(Cl)c(Cl)c1	17*	-5	-1	0	-3	-2
CN(C)S(=O)(=O)c1cccc(NC(=O)c2cc3c(=O)n4ccccc4nc3s2)c1	3	3	0	0	1	-17
CCCCn1c(SCC(=O)NCc2ccco2)nc2ccc(N3CCOCC3)cc2c1=O	4	-14	-2	15*	2	-1
O=C(/C=C/c1ccc(OCCCF)cc1)Nc1ccnc(-c2ccncc2)n1	16*	0	-1	-5	3	-3
Cc1ccccc1-n1c(-c2ccncc2)n[nH]c1=S	-6	12	-3	0	1	-2
CCC(=O)/C=C1/Sc2ccc(OC)cc2N1CC	0	3	-3	-1	-1	5
CCCC[C@@H]1C(=O)N2N=C(c3ccccc3)c3ccccc3[C@H]2N2N=C(c3ccccc3)c3ccccc3[C@@H]12	x	x	x	-2	x	5
CC(C)(C)c1ccc(OCCC(=O)Nc2cccc(S(=O)(=O)N3CCCCC3)c2)cc1	16*	16	1	-1	0	6
O=C(COc1ccccc1)Nc1nnc(-c2ccc(Cl)cc2)o1	17*	10	-2	0	-4	-7
CCCCN1CCS(=O)(=O)N(Cc2cn(Cc3ccc(C)cc3)nn2)C(C(=O)OC)C1 (stereo not drawn)	x	x	x	0	x	-1
CC(=O)C(Sc1nc(N2CCOCC2)nc(N2CCOCC2)n1)C(=O)Nc1ccccc1 (stereo not drawn)	-2	70*	0	1	2	0
NC(=O)c1ccc(NC(=O)COC(=O)/C=C/c2ccc(Br)o2)cc1	x	14	1	0	x	-24
COc1cc(C2C(C(=O)c3ccc(C)o3)=C(O)C(=O)N2c2cc(C)on2)cc(OC)c1OC (stereo not drawn)	3	5	2	0	-1	2
COc1ccc(-c2csc(NC(=O)CN3C(=O)C4CC=CCC4C3=O)n2)cc1 (stereo not drawn)	-3	7	0	0	4	2
Cc1ccccc1Cn1c(=O)n(CCCC(=O)NCc2ccco2)c(=O)c2sccc21	-2	8	5	0	-2	x
CC1(O)C(=O)C=C2C=C(C3CC3)OC=C2C1=O (stereo not drawn)	0	-22	x	x	3	x
C#CCOCCOCCOCCNc1nc(N2CCN(C(=O)[C@H](Cc3cc4ccccc4[nH]3)n3cc([C@@H](N)C(C)CC)nn3)CC2)nc(N2CCN(C(=O)[C@H](CCCCN)n3cc([C@@H](N)CC(C)C)nn3)CC2)n1 (stereo partly drawn)	16*	21	x	x	2	x
Cc1cc(O)c(C=O)c2c1C(=O)Oc1c(CO)c(O)c3c(c1O2)C(O)OC3=O (stereo not drawn)	36*	x	x	x	2	x
COC(=O)c1c(NC(=O)COC(=O)[C@@H](NS(=O)(=O)c2cccc(Cl)c2)C(C)C)sc2c1CCC2	15*	6	0	-3	1	-2
CCCNC(=O)N1CC[C@H]2[C@@H]1c1cc(-c3ccc(F)cc3)ccc1N(C)[C@H]2CO	x	x	x	-1	x	-1
Nc1cccc2c(=O)c3ccccc3[nH]c12	16*	-3	-16	2	2	-1
Cc1cc2cc(C(c3nnnn3Cc3ccco3)N3CCc4ccccc4C3)c(=O)[nH]c2cc1C (stereo not drawn)	15*	-6	0	-1	3	0
COc1ccc(-c2cc(C(F)F)n3ncc(C(=O)N4CCN5CCCC5C4)c3n2)cc1 (stereo not drawn)	-1	-14	0	24*	1	-3
CCNC(=O)NC(=O)COC(=O)c1ccccc1SCC(=O)NC(=O)NCC	0	-1	0	39*	-1	-4
Cc1cccc(Oc2coc3cc(OC(=O)c4cccs4)ccc3c2=O)c1	5	15	0	41*	-1	4
CC(=O)C1=C(O)C(=O)N(c2ccc(Br)cc2)C1c1cccc(F)c1 (stereo not drawn)	16*	12	4	0	2	-2

Source: PubChem BioAssay (several laboratories)
